SmPrx2 inh: Schistosoma mansoni Prx2 inhibition; S. mansoni Prx2 activity coupled to TGR/GSH (TGR is thioredoxin glutathione reductase), NADPH fluorescence loss, qHTS; Potency, µM; 65,000 tested, 0.07% active; AID 448
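Prx2 activity was followed as the loss of NADPH fluorescence (ex 365/em 450 nm), read every 30 sec for 8 min after H2O2 start. The enzyme mix (50 nM Prx2, 25 nM TGR, GSH, NADPH; pH 7.4 phosphate buffer) was incubated with compound for 15 min at room temperature first.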
AmpC det inh: AmpC beta-lactamase inhibition, detergent assay. P00811. purified AmpC, nitrocefin hydrolysis with detergent. Potency, µM (doses to about 28.7 µM), for the others: at the highest dose activity change, negative = inhibition. 71,000 tested, 0.09% active; active = well fitted curve in the direction sought with a large enough effect; inconclusive = small, poorly fitted or top-dose-only effect; note: % is set by controls: 0 for no effect and ±100 for the full control effect
Target sequence (P00811 whole entry, looked up): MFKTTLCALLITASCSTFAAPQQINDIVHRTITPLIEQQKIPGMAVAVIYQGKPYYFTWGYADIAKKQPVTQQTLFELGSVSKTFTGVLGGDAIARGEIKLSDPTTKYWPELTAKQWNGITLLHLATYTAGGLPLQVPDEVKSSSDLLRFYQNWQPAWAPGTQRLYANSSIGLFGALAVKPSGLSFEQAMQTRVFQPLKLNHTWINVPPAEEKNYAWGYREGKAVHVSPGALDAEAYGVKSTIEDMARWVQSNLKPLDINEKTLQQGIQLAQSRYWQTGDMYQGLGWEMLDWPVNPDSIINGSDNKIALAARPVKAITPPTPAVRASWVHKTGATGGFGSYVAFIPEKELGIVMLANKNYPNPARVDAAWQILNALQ
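E. coli AmpC (5.3 nM) in 20 mM phosphate pH 7.0 with 0.01% Triton X-100, preincubated 15 min RT with compound; nitrocefin (2 uL of 800 uM stock) hydrolysis followed by 480 nm absorbance every 20 s over 4 min.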
LT uptake inh: anthrax lethal toxin internalization inhibition. Cells, anthrax lethal toxin internalization, FRET ratio (460/530). Potency, µM (highest dose often 40 µM), without a hit: at the highest dose activity change, negative = inhibition, hits mostly inhibitors. 70,000 tested, 0.67% active; note: % is set by controls: 0 for no effect and ±100 for the full control effect; nearly all actives have a fitted effect of over 50% in size
AmpC inh no det: AmpC beta-lactamase inhibition, detergent-free assay; Potency, µM (titrated, usually from 28.7 µM), for inactives: top-dose activity change, negative = inhibition; P00811; AmpC nitrocefin hydrolysis, absorbance 480 nm, no detergent; AID 585; 71,000 tested, 1.8% active; note: % of control where 0% means no effect
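AmpC, 20 mM phosphate pH 7.0; 15 min cpd preinc, RT; start with nitrocefin (800 uM stock); A480 kinetic read, 20 s intervals, 4 min. No-enzyme wells = negative control.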
* = called active by the depositor; ? = inconclusive; . = not tested or not shown; ! = not confirmed by another sample; [ ] = dose if it differs, or a comment. In the library only some 2.6% were active in any assay of this set; here they are far more common. Unless noted, calls come from the whole dose curve. Potency is the fitted concentration of half-maximal effect.

SMILES | SmPrx2 inh | AmpC det inh | LT uptake inh | AmpC inh no det
CCC(C)N1CC23C=CC(O2)C(C(=O)OC)C3C1=O (centres undefined) | >57 | 13% | 10% | 4µM*[single pt active]
Nc1nc2n(n1)C(c1ccco1)CC(c1ccc(F)cc1)N2 (centres undefined) | >57 | 13% | -3% | 33%
O=c1cc(N2CCc3ccccc3C2)[nH]c(=O)n1-c1ccc(Cl)cc1 | >57 | -3% | 5% | 16µM*[single pt active]
CCCCN1C(=O)C(O)(CC(=O)c2ccco2)c2cc(Br)ccc21 (centres undefined) | >57 | 12% | ? | 2.5µM*[single pt active]
O=C(NCCCN1CCOCC1)c1c(O)c2ccccc2[nH]c1=O | >57 | -3% | 3% | 24%
CCc1ccc(NC2=NCC(=O)N2Cc2ccc3c(c2)OCO3)cc1 | >57 | 0% | 10µM* | 44%
CCNc1ncc2nc(-c3ccc(F)cc3)c(=O)n(-c3ccccc3)c2n1 | >57 | -2% | ? | -4%
Sc1ccc2ccccc2c1CNCc1ccccc1 | >57 | -3%[5.75 µM] | ? | -10%[5.75 µM]
COc1ccc(OC)c(NC(=O)c2nnn(CCc3ccccc3)c2N)c1 | >57 | 12% | -13% | 4µM*[single pt active]
Cc1ccc2c(c1)NC(=O)C(CC(=O)NCc1ccc(F)cc1)O2 (centres undefined) | >57 | 10% | -6% | ?
COc1cc2c(=O)n(-c3ccc(C)cc3)c(=O)n(CC(=O)c3ccc4c(c3)OCO4)c2cc1OC | >57 | -4% | 5% | 119%
CCN1CCN(Cc2ccc(NC(=O)Nc3ccccc3)cc2)CC1 | >57 | 3% | ? | 1%
COC(=O)[C@@]1(Cc2ccccc2)[C@H]2c3cc(C(=O)N4CCCC4)n(CCN4CNCC4=O)c3C[C@H]2CN1C(=O)c1ccccc1 | >57 | 0% | 3% | 164%
CCCCN(C)Cc1c(C)[nH]c2ccc(OCC)cc2c1=O | >57 | 16% | -4% | 4µM*[single pt active]
O=C(NCCN1CCN(c2ccccc2F)CC1)C1CCCN(S(=O)(=O)c2cnc[nH]2)C1 (centres undefined) | >57 | 10% | -7% | 4µM*[single pt active]
O=C(COc1ccc(Cl)cc1)NCc1nnc(SCC(=O)Nc2ccccc2)o1 | >57 | -4% | -3% | 30%
COc1ccc(NC(=O)N2CCCC3(CCN(S(=O)(=O)c4ccccc4)CC3)C2)cc1 | >57 | 1% | ? | 48%
Nc1nc(SCc2ccccc2)ns1 | >57 | -4% | ? | -17%
COC(=O)N1CCC[C@@]2(CCN(C(c3ccccc3)c3ccccc3)C2)C1 | >57 | 1% | 6% | 73%
COc1ccc(Nc2ncnc3c2cnn3-c2ccccc2)cc1OC | >57 | 6% | ? | 25%
COCc1nnc(NS(=O)(=O)c2ccc(C)cc2)s1 | >57 | 15% | -6% | -10%
CC(C)CN1CC[C@@]2(CCCN(C(=O)c3cnccn3)C2)C1 | >57 | -2% | 2% | 24%
Oc1ccc(Cl)cc1Sc1cc(Cl)ccc1O | >57 | -3%[5.75 µM] | 5µM*! | -12%[5.75 µM]
CCCN1C(=O)c2cc(C(=O)NC3CCCCCC3)ccc2C1O (centres undefined) | >57 | 15% | -4% | 4µM*[single pt active]
COC(=O)CSc1nc2ccc(NC(=O)CSc3nnnn3Cc3ccccc3)cc2s1 | . | 0% | 5µM* | ?
SMILES | SmPrx2 inh | AmpC det inh | LT uptake inh | AmpC inh no det
Brc1ccc(-c2nnc3sc(CNCc4ccc5c(c4)OCO5)cn23)cc1 | >57 | 8% | -10% | 4µM*[single pt active]
COc1cc(NC(=O)c2cc(CC(C)C)on2)c(OC)cc1Cl | >57 | 10% | ? | 4µM*[single pt active]
COc1ccccc1C(=O)n1nc(-c2cccnc2)nc1N | >57 | 13% | 28% | 4µM*[single pt active]
CC(=O)c1ccc(OCC(O)CN2CCN(Cc3ccc4c(c3)OCO4)CC2)cc1 (centres undefined) | >57 | 14% | -17% | 4µM*[single pt active]
Cc1noc(C)c1-c1nccc(N2CCN(C)CC2)n1 | >57 | -1% | -10% | 9%
COCCn1c(=O)c(-c2ccccc2)nc2cnc(OC)nc21 | >57 | -2% | -9% | 18%
CC1=CC(=O)NP(=O)(Oc2ccc3ccccc3c2)N1 (centres undefined) | 0.57* | 5% | ? | -13%
O=C(c1ccc(-c2nnc(-c3ccccc3)o2)cc1)N1CCCCCC1 | >57 | -1% | 5% | 78%
COc1ccc(CNc2nc(-c3cccc(NS(C)(=O)=O)c3)nc3ccccc23)c(OC)c1 | >11 | -5% | ? | 16%
Cc1ccc(S(=O)(=O)C2(C(=O)Nc3cccc(F)c3)CC2)cc1 | >57 | 11% | -14% | 4µM*[single pt active]

High-throughput results: PubChem BioAssay, National Center for Advancing Translational Sciences (NCATS)
